# Screens deposited in PubChem by National Center for Advancing Translational Sciences (NCATS).
# This is a sample that favours compounds with a hit; in the whole collection about 2.4% have one here.
# Tb PGK inh – qHTS Assay to Find Inhibitors of Phosphoglycerate Kinase. Phosphoglycerate kinase, glycosomal (Trypanosoma brucei brucei), P07378. PGK/GAPDH coupled, Kinase-Glo luminescence, 60 min. Potency, µM (titrated, usually from 57.5 µM), usual class: inhibitors. actives 0.043% (n = 380,000). AID 602233, 2012; also: nearly all actives have a fitted effect of over 60% in size
#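 Recombinant glycosomal PGK reaction used 1,3-bisphosphoglycerate generated in-well by GAPDH (100nM final) in 100mM TEA pH 7.6, 5mM MgCl2, 0.01% Tween-20. After 60 minutes at room temperature, ATP was read by Kinase-Glo Plus luminescence end-point.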
# POLI inh – qHTS for Inhibitors of Polymerase Iota; Potency, µM (titrated, usually from 115 µM), hits mostly inhibitors; Pol iota fluorescent replication assay, 10 min; AID 588590, 2011; DNA polymerase iota (Homo sapiens), Q9UNA4; actives 1% (n = 390,000)
#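 Pol iota at 10 nM preincubated 15 min with compounds at room temperature; reaction started with fluorescent substrate, 50 nM final. Fluorescence read kinetically at 0 and 10 min; buffer-only wells as negative control.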
# Pol beta inh – qHTS Assay for Inhibitors of DNA Polymerase Beta | P06746 | Pol beta primer extension/strand displacement, fluorescence kinetic | Potency, µM (doses to about 114 µM), usual class: inhibitors | actives 1.3% (n = 340,000) | AID 485314, 2010
#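 Homogeneous kinetic assay of primer extension and strand displacement by 10 nM Pol beta, preincubated 15 min at room temperature with compound before 50 nM substrate (final) was added. Read at 0 and 10 min; four-parameter Hill fit.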
# Pol eta inh-1 – qHTS for Inhibitors of Polymerase Eta; DNA polymerase eta (Homo sapiens), Q9Y253; recombinant Pol eta, fluorescent DNA replication assay; Potency, µM (titrated, usually from 114 µM), hits mostly inhibitors; actives 1.2% (n = 390,000)
#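 Fluorescent replication assay: 50 nM final substrate added after a 15 min room-temperature compound preincubation with 10 nM enzyme. Signal taken at 0 min and again at 10 min.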
# FEN1 inh – qHTS Assay for the Inhibitors of Human Flap endonuclease 1 (FEN1); P39748; Recombinant FEN1 flap cleavage, fluorescence, 15 min; Potency, µM (doses to about 114 µM), actives largely listed as inhibitors; actives 0.35% (n = 390,000); also: nearly all actives have a fitted effect of over 65% in size
# Target sequence (P39748 whole entry, looked up): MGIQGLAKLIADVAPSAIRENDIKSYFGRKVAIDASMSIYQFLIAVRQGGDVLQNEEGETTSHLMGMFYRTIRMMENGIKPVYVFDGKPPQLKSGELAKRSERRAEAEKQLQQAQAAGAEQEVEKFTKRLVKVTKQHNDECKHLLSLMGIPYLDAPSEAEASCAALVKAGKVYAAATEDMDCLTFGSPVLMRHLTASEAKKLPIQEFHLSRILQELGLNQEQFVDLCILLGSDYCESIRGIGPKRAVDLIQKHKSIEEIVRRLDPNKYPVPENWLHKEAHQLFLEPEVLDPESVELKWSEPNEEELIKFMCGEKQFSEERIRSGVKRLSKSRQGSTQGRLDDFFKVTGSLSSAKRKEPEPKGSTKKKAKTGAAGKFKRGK
#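 In this screen, 50 nM flap DNA substrate was added to 10 nM FEN1 pretreated with compound for 15 min at room temperature; cleavage was followed with reads at 0 and 15 min, and Hill fitting gave concentration–response parameters.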
# Pol kappa inh-1 – qHTS for Inhibitors of Polymerase Kappa | DNA polymerase kappa (Homo sapiens), Q9UBT6 | purified Pol kappa, fluorescent DNA synthesis assay, 10 min | Potency, µM (top dose mostly 107 µM), most hits filed as inhibitors | actives 0.53% (n = 400,000) | AID 588579, 2011
#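 50 nM final substrate added after 15 min RT preincubation of 10 nM Pol kappa with compound; fluorescence read at 0 and 10 min.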
# TbPGK inh – qHTS for inhibitors of Phosphogylcerate Kinase: Hit Validation Screen; shares compounds with Pol kappa inh-1; TbPGK coupled GAPDH assay, Kinase-Glo luminescence; Potency, µM (titrated, usually from 57.5 µM), most hits filed as inhibitors; actives 79% (n = 500); AID 686980, 2013; also: nearly all actives have a fitted effect of over 65% in size
# Pol iota confirm – qHTS for Inhibitors of Polymerase Iota: Confirmatory Assay for Cherry-picked Compounds | Pol iota primer extension, TAMRA/BHQ fluorescence | AID 720496, 2013 | Potency, µM, most hits filed as inhibitors | actives 77% (n = 1,500) | shares compounds with Pol kappa inh-1
# Pol kappa inh-2 – qHTS for Inhibitors of Polymerase Kappa: Confirmatory Assay for Cherry-picked Compounds. purified Pol-kappa, fluorescent strand-displacement substrate. shares compounds with Pol eta inh-1. actives 76% (n = 920). Potency, µM, actives largely listed as inhibitors
# Pol eta inh-2 – qHTS for Inhibitors of Polymerase Eta: Confirmatory Assay for Cherry-picked Compounds. Potency, µM, actives largely listed as inhibitors. actives 64% (n = 2,600). shares compounds with Pol eta inh-1. Pol eta primer extension, TAMRA/BHQ fluorescence, 10 min. AID 720502, 2013
# Hits are given with their value; – = inactive; ? = inconclusive; · = no result shown. Calls follow the shape of the dose curve; as a rule, active = well fitted curve in the direction sought with a large enough effect; inconclusive = small, poorly fitted or top-dose-only effect, or another doubt; inactive = no such curve, though single readings can be large; an effect the other way counts as inactive or inconclusive.
SMILES,Tb PGK inh,POLI inh,Pol beta inh,Pol eta inh-1,FEN1 inh,Pol kappa inh-1,Pol iota confirm,Pol kappa inh-2,Pol eta inh-2,others
Cn1cc(C=O)c2cc(F)ccc21,–,–,–,–,–,–,·,·,·,
O=C1NN(c2ccccc2)C(=O)/C1=C/c1ccc(-c2ccc(C(=O)O)cc2)o1,–,3.55µM,?,7.08µM,50.1µM,17.8µM,23.8,·,26.9,
O=C(Nc1nc2c(s1)CN(Cc1ccccc1)CC2)C1CCC1,–,–,–,–,–,–,·,·,·,
COc1ccc(C2C(=O)N(C3CCCCCC3)CC(=O)N2CCc2ccc(OC)c(OC)c2)cc1 (stereo unspecified),–,–,–,–,–,–,·,·,·,
COc1ccc(C2Nc3ccccc3C(=O)N2Cc2ccco2)cc1COc1ccc(N)cc1 (stereo unspecified),·,·,·,·,·,·,75,·,85,
Cc1cc(=O)oc2cc(Oc3ncccc3[N+](=O)[O-])ccc12,–,–,?,–,–,–,·,·,·,
Cc1cc(C)c2c(CC(=O)Nc3ccc(S(=O)(=O)N4CCCC(C)C4)cc3)coc2c1 (stereo unspecified),–,–,–,?,–,–,·,·,·,
O=C1C(=C(I)I)c2ccccc2-c2ccccc21,–,?,·,22µM,–,–,21,·,24,
Cn1cccc1C(=O)OCc1nc2ccccc2c(=O)[nH]1,–,18µM,·,20µM,–,71µM,47,·,?,
CCOC(=O)C1=C(C)N=c2s/c(=C/c3ccc(OCC(=O)O)c(OC)c3)c(=O)n2C1c1ccc(Cl)cc1 (stereo unspecified),14.1µM,10µM,·,20µM,50.1µM,?,15,7.52,33.8,TbPGK inh=10.3µM
CN1CCN(c2ncc3c(n2)CCN(Cc2ccccc2Cl)C3)CC1,–,–,–,–,–,–,·,·,·,
O=C(N/N=C/c1ccc(-c2cccc([N+](=O)[O-])c2)o1)c1ccc([N+](=O)[O-])cc1,–,–,–,–,–,–,·,·,·,
Cc1cccc(C(=O)Nc2nnc(S(=O)(=O)N3CCCc4ccccc43)s2)c1,–,–,–,?,–,–,·,·,·,
COc1cccc(/C=C/c2ccc3ccccc3[n+]2C)c1OC,·,–,·,·,?,–,·,·,·,
O=C(O)c1cccc(-n2cccc2/C=C2/SC(=O)N(CC(=O)N3CCCC3)C2=O)c1,?,7.9µM,10µM,5µM,–,?,30,9.5,24,
O=c1[nH]c(=O)n([C@H]2C[C@@H](O)[C@@H](CO)O2)cc1C=CBr,·,·,·,·,·,–,·,·,·,
COc1ccc2nc(NC(=O)c3nc(S(=O)(=O)Cc4ccccc4)ncc3Cl)sc2c1,–,?,5.6µM,?,–,?,30,·,76,
O=C(O)C(Cc1ccc(Cl)cc1)NS(=O)(=O)c1ccc(Cl)cc1 (stereo unspecified),–,–,–,–,–,–,·,·,·,
Cc1ccc(C(=O)O)cc1-c1ccc(/C=C2/NC(=O)N(c3ccccc3)C2=O)o1,?,14µM,5.6µM,2.8µM,?,22µM,19,19,30,
C=CC1=C(C(=O)O)N2C(=O)[C@@H](NC(=O)/C(=N\O)c3csc(N)n3)[C@H]2SC1 (stereo in doubt),?,?,·,?,–,?,·,·,?,
Cc1ccc(C(=O)Nc2cc3cc(Cl)ccc3oc2=O)cc1,–,–,–,–,–,–,·,·,·,
Cc1ccc(/C=C2\SC(=S)N(CCC(=O)NNC(=O)c3ccc(O)cc3)C2=O)cc1,–,–,–,–,–,–,·,·,·,
CCc1ccc(/C(C)=N/NC(=O)CNC(=O)/C=C/c2ccco2)cc1,14µM,5µM,·,8.9µM,45µM,32µM,15,·,21,TbPGK inh=3.3µM
O=C(O)c1cc(-c2ccc(/C=C3/SC(=S)N(Cc4ccccc4)C3=O)o2)ccc1Cl,–,12.6µM,15.8µM,10µM,–,79.4µM,75.2,·,26.9,
CCc1cc(C(=O)N=Nc2c(O)[nH]c3ccc([N+](=O)[O-])cc23)c2ccccc2n1,–,?,32µM,50µM,?,?,?,·,76,
SMILES,Tb PGK inh,POLI inh,Pol beta inh,Pol eta inh-1,FEN1 inh,Pol kappa inh-1,Pol iota confirm,Pol kappa inh-2,Pol eta inh-2,others
Cc1ccccc1NC(=O)CSc1nc(-c2ccccc2)cn1-c1ccccc1F,–,–,–,–,–,–,·,·,·,
Cn1nc(-c2ccc(C(=O)Nc3ccc(F)cc3)cc2)c2ccccc2c1=O,–,?,16µM,?,?,–,42,24,?,
Cc1cncn1CCc1nc2c3ccccc3nc(SCC(=O)Nc3cccc(Cl)c3)n2n1,–,–,–,–,–,–,·,·,·,
Cc1cc(C=O)c(C)n1-c1cc(C(=O)O)cc(C(=O)O)c1,10µM,25µM,7.9µM,4µM,?,50µM,17,·,5.4,TbPGK inh=?
Oc1ccc(C=Nc2ccc(N3CCOCC3)cc2)c(O)c1,–,?,–,14µM,–,–,?,·,?,
Cc1n[nH]c(=S)n(NC(=O)/C=C/C(=O)Nn2c(=S)[nH]nc(C)c2=O)c1=O,?,?,20µM,8.9µM,45µM,8.9µM,21,9.5,9.5,TbPGK inh=21µM
COc1ccc(N2Cc3cccc(C(=O)Nc4ccc(C(C)C)cc4)c3C2=O)cc1,·,56µM,11µM,·,–,?,?,30,?,
COc1ccccc1C(=O)Nc1ccc(Cc2ccncc2)cc1,–,–,–,–,–,–,·,·,·,
CCSc1nnc(NC(=O)CSc2sc3c(O)cc(=O)[nH]c3c2C#N)s1,?,3.5µM,35µM,3.5µM,35µM,20µM,42,9.5,24,
COc1cc(/C=C(\C#N)C(=O)c2ccc(O)c(O)c2)cc(I)c1O,?,0.89µM,0.6µM,0.89µM,3.5µM,0.42µM,6.7,2.4,5.4,TbPGK inh=3.7µM
Cc1ccc(S(=O)(=O)N2CCCCC2)cc1C(=O)Nc1ccc(S(=O)(=O)Nc2ncccn2)cc1,–,40µM,?,14µM,?,79µM,42,·,30,
